Out of some 50,000 compounds screened, about 800 (1.6%) showed an effect of 50% or more. Only a selection was taken, and strong results are over-represented in it overall.
Target: Bcl-2-like protein 10 (Homo sapiens) (UniProt Q9HD36)
Assay: TR3 peptide-Bcl-B binding displacers, biochemical primary FP assay, phenotype converters (AID 1240);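 also: 0% = Bcl-B with tracer peptide and DMSO and 100% = tracer peptide lacking Bcl-B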
Conditions: GST-Bcl-B / FITC-TR3 peptide fluorescence polarization; stronger effect = higher value; compound at 3.75 mg/L

Sequence of Bcl-2-like protein 10 (Homo sapiens) (Q9HD36 whole entry, looked up): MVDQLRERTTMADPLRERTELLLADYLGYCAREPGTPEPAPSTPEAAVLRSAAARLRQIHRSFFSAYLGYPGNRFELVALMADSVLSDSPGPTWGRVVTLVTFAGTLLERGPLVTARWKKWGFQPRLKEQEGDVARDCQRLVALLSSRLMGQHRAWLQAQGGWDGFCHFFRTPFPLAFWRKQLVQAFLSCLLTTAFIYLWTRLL

| Compound | displacement |
| --- | --- |
| N#Cc1c(/N=C\c2ccc(N3CCCCC3)c([N+](=O)[O-])c2)sc2c1CCCC2 | -5.3% |
| O=C(Nc1ccc(I)cc1)c1ccc(Cl)cc1Cl | 6.9% |
| CN(C)c1ccc(/C=N/NC(=O)Cn2c3ccccc3c(=O)c3ccccc32)cc1[N+](=O)[O-] | 2.3% |
| CCOc1ccc(/C=C2/SC(=S)N(CN3CCOCC3)C2=O)cc1 | 8.8% |
| Cc1cc(/C=C2/SC(=O)NC2=O)c(C)n1-c1cccc(Cl)c1 | 18.6% |
| COc1cccc(C2NC(=O)NC(C)=C2C(=O)Nc2ccccc2C)c1 (configuration not stated) | 4.3% |
| CCOC(=O)C1=C(C)N=c2s/c(=C\c3ccco3)c(=O)n2C1c1ccccc1 (configuration not stated) | 16.5% |
| N#C/C(=C\c1ccc(-c2ccc(Br)cc2)o1)c1nc2ccccc2[nH]1 | 2.1% |
| O=S(=O)(c1cccc2ccccc12)n1cnc2ccccc21 | 6.3% |
| CCOC(=O)c1c(NC(C)=O)sc(I)c1-c1ccccc1 | 0.8% |
| C=CCN1C(=O)/C(=C\c2ccc(-c3ccc(F)c(Cl)c3)o2)SC1=S | 39.4% |
| Nc1nonc1-c1ncc(-c2ccc(Br)cc2)nn1 | 30.1% |
| N#C/C(=C\c1ccc(-c2ccc(Cl)cc2)o1)c1ccc(Cl)cc1 | 123% |
| CCOC(=O)C1=C(C)N=c2s/c(=C\c3ccccc3)c(=O)n2C1c1ccc(Cl)cc1 (configuration not stated) | 3.8% |
| Cc1ccc(/C=C/C(=O)N2CCN(c3ccccc3)CC2)o1 | 3.6% |
| Cc1ccc(NS(=O)(=O)c2cccc([N+](=O)[O-])c2)cc1Cl | -0.2% |
| CC1=C(C(=O)Nc2ccc(C)cc2)C(c2ccccc2Br)NC(=S)N1 (configuration not stated) | 84.9% |
| CNc1cc([N+](=O)[O-])ccc1N/C=C\C(=O)c1ccc2c(c1)OCO2 | 97.2% |
| COc1ccc(N2C(=O)C3C(c4ccccc4Cl)OC4(C(=O)c5ccccc5C4=O)C3C2=O)c(OC)c1 (configuration not stated) | 12.5% |
| Cn1c(=O)c(-c2ccccc2N)nc2cc3ccccc3cc21 | 33.6% |
| Cc1oc2c(CN3CC4(C)CC3CC(C)(C)C4)c(O)ccc2c(=O)c1-c1nc2ccccc2s1 (configuration not stated) | 11.2% |
| CCOc1ccc(/C=N\NC(=O)c2ccc(Br)cc2)c(O)c1 | 6.9% |
| CCOc1ccc(NC(=O)c2cc3cc(OC)ccc3oc2=O)cc1 | 13.8% |
| COc1ccc(OC)c(/C=C2\SC(=S)N(c3ccccc3C)C2=O)c1 | 158% |

| Compound | displacement |
| --- | --- |
| O=C1NC(=S)S/C1=C\c1cn(CCOc2ccccc2F)c2ccccc12 | -62.3% |
| CC1(C)Cc2ccccc2C(N/N=C/c2ccc(Cl)cc2)=N1 | -3.6% |
| CC1(C)CC(NC(=S)Nc2cccc(Cl)c2)CC(C)(C)N1 | -3.3% |
| COCCCNC(=O)c1ccc(C(=O)NCCCOC)cc1 | -6.5% |
| Cc1ccc2nc(-c3ccc(NC(=O)c4ccc(S(=O)(=O)N5CCCC5)cc4)cc3)sc2c1 | -1.5% |
| CCOc1ccc(C(=O)N(C(=O)c2ccc(OCC)cc2)c2ncccc2C)cc1 | -0.9% |
| CC1=C(C(=O)Nc2cc(Cl)ccc2C)C(c2ccccc2Br)NC(=S)N1 (configuration not stated) | -8.3% |
| O=c1/c(=C/c2ccccc2OCc2ccccc2F)sc2nc3ccccc3n12 | 12.4% |
| Cc1ccc(C(=O)NC(NC(=S)Nc2cccc3ccccc23)C(Cl)(Cl)Cl)cc1 (configuration not stated) | 54.9% |
| COc1cc(NC(=O)c2ccc(-c3ccccc3[N+](=O)[O-])o2)ccc1NC(=O)c1ccco1 | 7.1% |
| CCOC(=O)c1nc2ccccc2[nH]c1=O | 14.3% |
| C=CCc1cccc2cc(C(=O)Nc3ccc(OCC)cc3)c(=O)oc12 | 53.1% |
| CCC1=NN2C(=N)/C(=C/c3ccc(-c4cccc([N+](=O)[O-])c4)o3)C(=O)N=C2S1 | 124% |
| O=C(Nc1ccc(-c2nc3cc(Cl)cc(Cl)c3o2)cc1)c1cccc([N+](=O)[O-])c1 | 62.7% |
| CCc1c(C)nc2ccc(C)cc2c1SCC(=O)O | 9.8% |
| COc1cc(/C=C/c2cc(C(F)(F)F)[nH]c(=O)n2)cc(OC)c1OC | 2.7% |
| CCOC(=O)C1=C(O)/C(=C/c2ccc(N(C)C)cc2)SC1=Nc1ccc(F)cc1 | 142% |
| CC1CCN(C2=NC(=O)/C(=C/c3ccc(N(C)C)cc3)S2)CC1 | 157% |
| Cc1ccc(C2OC3(C(=O)c4ccccc4C3=O)C(c3cccc(Cl)c3)C23C(=O)c2ccccc2C3=O)cc1 (configuration not stated) | 2% |
| COc1cc(/C=C2/SC(=S)N(C)C2=O)ccc1OCCOc1ccc([N+](=O)[O-])cc1 | 74.5% |
| c1cc2c(cc1NC1CCCCC1)OCO2 | 130% |
| O=C1NC(=O)N(c2ccc(Cl)cc2)C(=O)/C1=C/c1ccc(-c2ccc(Cl)c(C(=O)O)c2)o1 | 72.5% |
| O=C(Cn1c2ccccc2c(=O)c2ccccc21)N/N=C/c1cc([N+](=O)[O-])ccc1N1CCCCC1 | -6.8% |
| Cc1ccc(N2C(=O)NC(=O)/C(=C\c3ccc(N(C)C)c(Br)c3)C2=O)cc1 | 10.1% |

| Compound | displacement |
| --- | --- |
| CCOC(=O)C1=C(C)N=c2s/c(=C\C=C\c3ccccc3)c(=O)n2C1c1ccc(OC(C)=O)cc1 (configuration not stated) | 16.9% |
| O=C(CCN1C(=O)/C(=C\c2cccs2)SC1=S)Nc1nccs1 | 120% |
| Cc1cccn2c(=O)c(C=O)c(N3CCCCC3)nc12 | 3.9% |
| CCCCOc1cccc(NC(=O)c2cccc([N+](=O)[O-])c2C)c1 | 5% |
| Cc1ccc(C(C)C)c(OCC(=O)Nc2ccc(NC(=O)c3ccccc3Cl)cc2)c1 | -2.1% |
| COc1ccc(NC(=O)CN(c2ccccc2Cl)S(C)(=O)=O)cc1OC | 3.6% |
| Cc1cc(N2C(=O)NC(=O)/C(=C\C=C\c3ccco3)C2=O)ccc1Br | -3.7% |
| N#C/C(=C/c1ccc(C(=O)O)cc1)C(=O)Nc1cccc(Br)c1 | -2.2% |
| CCN1C(=O)c2cccc3c(NC(=O)c4ccc(Cl)s4)ccc1c23 | 11.6% |
| Cc1cccc(N2C(=O)CC(SC(=N)N3N=C(c4cccs4)CC3c3ccc(Br)cc3)C2=O)c1 (configuration not stated) | 5.6% |
| O=C1/C(=C\c2cccc(Br)c2)SC(=S)N1c1cccc(C(F)(F)F)c1 | 18.2% |
| CCOC(=O)C1C(=O)NCC2CCCC21 (configuration not stated) | 4.6% |
| O=C1C2=C(Nc3ccccc3SC2c2ccc([N+](=O)[O-])cc2)c2ccccc21 (configuration not stated) | -6% |
| O=C(/C=C/c1ccccc1)C1=C(O)C(=O)N(c2ccccn2)C1c1ccccc1F (configuration not stated) | 93.5% |
| CCOC(=O)c1c(NC(=O)COc2cc(Cl)ccc2Cl)sc(C)c1C | -8% |
| Clc1ccccc1COc1cccc(/C=N/Nc2nc(N3CCOCC3)nc(N3CCOCC3)n2)c1 | 2.6% |
| CCc1ccccc1N1C(=O)CC(Sc2nc(C)cc(C)n2)C1=O (configuration not stated) | 10.8% |
| O=C(/C=C/c1ccc(-c2ccccc2[N+](=O)[O-])o1)Nc1cccnc1 | 73.1% |
| NC(=O)SCC(=O)Nc1ccccc1O | 4.9% |
| CC(=O)c1cc(F)c(N2CCN(C(=O)c3ccccc3Br)CC2)cc1C | -5.4% |
| Cc1nn(Cc2cccc(Cl)c2)c(N)c1-c1ccccc1 | -9% |
| COc1ccc(C=C2NC(=S)N(c3ccccc3)C2=O)c(OC)c1 | 3.7% |
| O=C1C(=O)N(c2nncs2)C(c2ccc(F)cc2)/C1=C(\O)c1ccccc1 (configuration not stated) | 13.6% |
| Cc1ccc(/C=C2\SC(=Nc3ccc(O)cc3)NC2=O)cc1 | 0.1% |

— PubChem BioAssay AID1240 (Sanford-Burnham Center for Chemical Genomics, 2008)
